The values below come from PubChem BioAssay (NCI).

Structures are written as SMILES. The panel holds about 79,000 compounds, 15% with a hit somewhere; the sample as a whole holds those more often. A number with no mark means an inactive call. Active and inactive are the calls of the source. No stated cut-off is given here; in the data, active means growth inhibition above about 70%; inactive means the rest.

The nature of assay [1]: NCI Yeast Anticancer Drug Screen. Data for the rad50 strain (AID 155).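 Further: 0% = growth of vehicle-only cultures of the same strain.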 The conditions noted are these: S. cerevisiae rad50 strain growth inhibition, active compounds read high. The procedure, abridged:
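Compounds were tested on a yeast strain with an engineered DNA damage repair alteration; the reported value is growth inhibition normalised to vehicle treatment.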

A short description of assay [2]: NCI Yeast Anticancer Drug Screen. Data for the mec2-1 strain (AID 157). The conditions noted are these: S. cerevisiae mec2-1 strain, active compounds read high. The procedure, abridged:
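Compounds were applied to mec2-1 yeast cells. Their growth was then compared with that of vehicle-treated cultures to give growth inhibition.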

The nature of assay [3]: NCI Yeast Anticancer Drug Screen. Data for the sgs1 mgt1 strain (AID 161).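 Further: 0% = growth of cultures given vehicle only.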 The conditions noted are these: S. cerevisiae sgs1 mgt1 strain, active compounds read high. In outline: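 Percent growth inhibition was derived by comparing compound-exposed mutant yeast with vehicle-exposed cultures. The strain carries alterations in DNA damage repair.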
The nature of assay [4]: NCI Yeast Anticancer Drug Screen. Data for the cln2 rad14 strain (AID 165).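 Further: 0% = growth equal to vehicle treated cultures.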 The conditions noted are these: S. cerevisiae cln2 rad14 strain, active compounds read high. In outline: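 Strain: cln2 rad14 yeast, altered in cell cycle control and DNA damage repair. Read-out: growth inhibition vs vehicle.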
A short description of assay [5]: NCI Yeast Anticancer Drug Screen. Data for the bub3 strain (AID 167). The conditions noted are these: S. cerevisiae bub3 mutant strain, active compounds read high. In outline: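 Growth of a checkpoint-deficient yeast mutant is measured after compound exposure. Values represent inhibition relative to vehicle.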
A short description of assay [6]: NCI Yeast Anticancer Drug Screen. Data for the mlh1 rad18 strain (AID 175). The conditions noted are these: S. cerevisiae mlh1 rad18 strain growth inhibition, active compounds read high. In outline: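 A repair-deficient yeast strain is exposed to test compound, and growth is scored relative to vehicle-treated controls.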
Where [7] appears, read: at 5.0 µM (retest, dose inferred, filed as 0.5).
Where [8] appears, read: at 50.0 µM (retest, dose inferred, filed as 5.0).

In the case of `CCCCCOC(=O)CSC#N`, the growth inhibition in assay [1] (setting [7]) is 93% (active); in assay [1] (setting [8]), 99% (active); in assay [1] (at 50.0 µM) it was 98.7% (active); in assay [2] (setting [7]), 97% (active); in assay [2] (setting [8]) it was 99% (active); in assay [2] (at 50.0 µM), 99% (active). The growth inhibition is 96% (active) in assay [3] (setting [7]); 98% (active) in assay [3] (setting [8]); 98.8% (active) in assay [3] (at 50.0 µM); 79% (active) in assay [4] (setting [7]); 99% (active) in assay [4] (setting [8]); 98.5% (active) in assay [4] (at 50.0 µM). For the same compound, the growth inhibition in assay [5] (setting [7]) was 96% (active); in assay [5] (setting [8]), 99% (active); in assay [5] (at 50.0 µM), 98.7% (active); in assay [6] (setting [7]), 91% (active); in assay [6] (setting [8]) it was 99% (active); in assay [6] (at 50.0 µM) it was 98.8% (active).

Turning to `CNc1cc(SC)nc(N)n1`, the growth inhibition in assay [1] (setting [7]) is 3%; in assay [1] (setting [8]), -7%; in assay [1] (at 50.0 µM) it was 89.7% (active); in assay [2] (setting [7]), -2%; in assay [2] (setting [8]) it was -3%; in assay [2] (at 50.0 µM), 94.3% (active). Further, the growth inhibition was 1% in assay [3] (setting [7]); -9% in assay [3] (setting [8]); 92.8% (active) in assay [3] (at 50.0 µM); -1% in assay [4] (setting [7]); 0% in assay [4] (setting [8]); 91.8% (active) in assay [4] (at 50.0 µM). For the same compound, the growth inhibition in assay [5] (setting [7]) was -1%; in assay [5] (setting [8]), -1%; in assay [5] (at 50.0 µM) it was 75.4% (active); in assay [6] (setting [7]), 0%; in assay [6] (setting [8]), -4%; in assay [6] (at 50.0 µM), 95% (active).

With `CC(=O)Oc1ccc(/C=C/c2ccncc2)cc1`, the growth inhibition is -164% in assay [1] (setting [7]); -78% in assay [1] (setting [8]); 67.8% in assay [1] (at 50.0 µM); -47% in assay [2] (setting [7]); -33% in assay [2] (setting [8]); 44% in assay [2] (at 50.0 µM). Besides, the growth inhibition was -65% in assay [3] (setting [7]); 7% in assay [3] (setting [8]); 60% in assay [3] (at 50.0 µM); -58% in assay [4] (setting [7]); -32% in assay [4] (setting [8]); 50.1% in assay [4] (at 50.0 µM). For the same compound, the growth inhibition in assay [5] (setting [7]) was -58%; in assay [5] (setting [8]), 6%; in assay [5] (at 50.0 µM), 84.7% (active); in assay [6] (setting [7]), -157%; in assay [6] (setting [8]) it was -69%; in assay [6] (at 50.0 µM), 48.2%.

`Cc1ccc(S(=O)(=O)OCCc2ccc(Cl)cc2)cc1`: the growth inhibition is -10% in assay [1] (setting [7]); -21% in assay [1] (setting [8]); -19.6% in assay [1] (at 50.0 µM); -11% in assay [2] (setting [7]); -13% in assay [2] (setting [8]); -10.3% in assay [2] (at 50.0 µM). Moreover, the growth inhibition is -6% in assay [3] (setting [7]); 41% in assay [3] (setting [8]); -10.4% in assay [3] (at 50.0 µM); -15% in assay [4] (setting [7]); -20% in assay [4] (setting [8]); -16.5% in assay [4] (at 50.0 µM). Also, the growth inhibition is 9% in assay [5] (setting [7]); 22% in assay [5] (setting [8]); 71.2% (active) in assay [5] (at 50.0 µM); -14% in assay [6] (setting [7]); -12% in assay [6] (setting [8]); -7.75% in assay [6] (at 50.0 µM).

Consider `COc1ccc(NC(=O)CC(=O)n2nc(-c3ccccc3)c(N=Nc3ccc(C)cc3)c2-c2ccccc2)cc1`, for which the growth inhibition in assay [1] (setting [7]) is 34%; in assay [1] (setting [8]), 34%; in assay [1] (at 50.0 µM) it was 36.9%; in assay [2] (setting [7]), 28%; in assay [2] (setting [8]) it was 28%; in assay [2] (at 50.0 µM), 5.95%. Further, the growth inhibition in assay [3] (setting [7]) is 19%; in assay [3] (setting [8]), 19%; in assay [3] (at 50.0 µM), -6.65%; in assay [4] (setting [7]) it was 20%; in assay [4] (setting [8]) it was 20%; in assay [4] (at 50.0 µM) it was 21%. Further, the growth inhibition in assay [5] (setting [7]) was 27%; in assay [5] (setting [8]), 27%; in assay [5] (at 50.0 µM), 35.1%; in assay [6] (setting [7]), 36%; in assay [6] (setting [8]) it was 36%; in assay [6] (at 50.0 µM) it was -3.75%.

As to `O=[N+]([O-])c1cc2ccc(O)cc2c2ccccc12`, the growth inhibition in assay [1] (setting [7]) was -1%; in assay [1] (setting [8]), 89% (active); in assay [1] (at 50.0 µM) it was 93.5% (active); in assay [2] (setting [7]), -8%; in assay [2] (setting [8]), 85% (active); in assay [2] (at 50.0 µM), 94.2% (active). Besides, the growth inhibition in assay [3] (setting [7]) was 10%; in assay [3] (setting [8]), 86% (active); in assay [3] (at 50.0 µM), 96.3% (active); in assay [4] (setting [7]) it was -1%; in assay [4] (setting [8]) it was 60%; in assay [4] (at 50.0 µM), 95.2% (active). The growth inhibition is -3% in assay [5] (setting [7]); 86% (active) in assay [5] (setting [8]); 96.2% (active) in assay [5] (at 50.0 µM); -7% in assay [6] (setting [7]); 91% (active) in assay [6] (setting [8]); 93.7% (active) in assay [6] (at 50.0 µM).

For `COc1ccccc1NC(=O)/C(=C\N1C(=O)/C(=C/c2cc(OC)c(OC)c(OC)c2)SC1=S)C(C)=O`, the growth inhibition was -11% in assay [1] (setting [7]); 9% in assay [1] (setting [8]); 46% in assay [1] (at 50.0 µM); -12% in assay [2] (setting [7]); 14% in assay [2] (setting [8]); 13.4% in assay [2] (at 50.0 µM). In addition, the growth inhibition in assay [3] (setting [7]) is -8%; in assay [3] (setting [8]) it was 35%; in assay [3] (at 50.0 µM), 74.2% (active); in assay [4] (setting [7]) it was -28%; in assay [4] (setting [8]), 7%; in assay [4] (at 50.0 µM), 8.6%. Moreover, the growth inhibition is -21% in assay [5] (setting [7]); -12% in assay [5] (setting [8]); 27.9% in assay [5] (at 50.0 µM); -39% in assay [6] (setting [7]); 25% in assay [6] (setting [8]); 49.7% in assay [6] (at 50.0 µM).

On to `C(=C/c1ccccc1)/C=N/Nc1ccccc1`, for which the growth inhibition in assay [1] (setting [7]) was -139%; in assay [1] (setting [8]), -112%; in assay [1] (at 50.0 µM), -15.8%; in assay [2] (setting [7]), -52%; in assay [2] (setting [8]) it was -50%; in assay [2] (at 50.0 µM), 9.7%. Also, the growth inhibition was -53% in assay [3] (setting [7]); -52% in assay [3] (setting [8]); -23.8% in assay [3] (at 50.0 µM); -61% in assay [4] (setting [7]); -64% in assay [4] (setting [8]); -9% in assay [4] (at 50.0 µM). Also, the growth inhibition in assay [5] (setting [7]) is -72%; in assay [5] (setting [8]) it was -59%; in assay [5] (at 50.0 µM), 36.5%; in assay [6] (setting [7]), -107%; in assay [6] (setting [8]) it was -79%; in assay [6] (at 50.0 µM), 2.35%.

Turning to `C[C@]12CC[C@@H]3c4cc(OCC(F)(F)F)c(O)cc4CC[C@H]3[C@@H]1CC[C@@H]2O`, the growth inhibition was -3% in assay [1] (setting [7]); 97% (active) in assay [1] (setting [8]); 98.6% (active) in assay [1] (at 50.0 µM); -5% in assay [2] (setting [7]); 99% (active) in assay [2] (setting [8]); 98.5% (active) in assay [2] (at 50.0 µM). For the same compound, the growth inhibition in assay [3] (setting [7]) was 10%; in assay [3] (setting [8]) it was 99% (active); in assay [3] (at 50.0 µM) it was 98.8% (active); in assay [4] (setting [7]) it was -13%; in assay [4] (setting [8]), 97% (active); in assay [4] (at 50.0 µM), 98.2% (active). The growth inhibition is 5% in assay [5] (setting [7]); 99% (active) in assay [5] (setting [8]); 98.8% (active) in assay [5] (at 50.0 µM); -6% in assay [6] (setting [7]); 98% (active) in assay [6] (setting [8]); 98.6% (active) in assay [6] (at 50.0 µM).

Turning to `CC(=O)CC1(O)C(=O)Nc2ccc(Br)cc21` (stereo not given), the growth inhibition in assay [1] (setting [7]) is 1%; in assay [1] (setting [8]), -2%; in assay [1] (at 50.0 µM), 39%; in assay [2] (setting [7]), 0%; in assay [2] (setting [8]), -3%; in assay [2] (at 50.0 µM) it was 6.3%. Also, the growth inhibition in assay [3] (setting [7]) is -2%; in assay [3] (setting [8]) it was 1%; in assay [3] (at 50.0 µM) it was 10.8%; in assay [4] (setting [7]) it was -3%; in assay [4] (setting [8]) it was 8%; in assay [4] (at 50.0 µM), 60.1%. The growth inhibition in assay [5] (setting [7]) is 6%; in assay [5] (setting [8]), 2%; in assay [5] (at 50.0 µM), 0.8%; in assay [6] (setting [7]), -5%; in assay [6] (setting [8]) it was -8%; in assay [6] (at 50.0 µM), 5.25%.
